In assay [1] the target is RAC-alpha serine/threonine-protein kinase (Homo sapiens) (UniProt P31749). The settings on record: at 0.1 µM.
Assay [2] shares this target. The settings on record: at 1 µM.
For assay [3], the target named is RAC-beta serine/threonine-protein kinase (Homo sapiens) (UniProt P31751). Conditions: at 0.1 µM.
For assay [4] the target is unchanged. The settings on record: at 1 µM.
Assay [5] concerns the target RAC-gamma serine/threonine-protein kinase (Homo sapiens) (UniProt Q9Y243). Conditions: at 0.1 µM.
For assay [6] the target is unchanged. Conditions: at 1 µM.
Assay [7] deals with G protein-coupled receptor kinase 6 (Homo sapiens) (UniProt P43250). The settings on record: at 0.1 µM.
The target is the same in assay [8]. The settings on record: at 1 µM.
In assay [9] the target is T1, Rhodopsin kinase GRK7 (Homo sapiens) (UniProt Q8WTQ7).
T1 sequence (whole entry): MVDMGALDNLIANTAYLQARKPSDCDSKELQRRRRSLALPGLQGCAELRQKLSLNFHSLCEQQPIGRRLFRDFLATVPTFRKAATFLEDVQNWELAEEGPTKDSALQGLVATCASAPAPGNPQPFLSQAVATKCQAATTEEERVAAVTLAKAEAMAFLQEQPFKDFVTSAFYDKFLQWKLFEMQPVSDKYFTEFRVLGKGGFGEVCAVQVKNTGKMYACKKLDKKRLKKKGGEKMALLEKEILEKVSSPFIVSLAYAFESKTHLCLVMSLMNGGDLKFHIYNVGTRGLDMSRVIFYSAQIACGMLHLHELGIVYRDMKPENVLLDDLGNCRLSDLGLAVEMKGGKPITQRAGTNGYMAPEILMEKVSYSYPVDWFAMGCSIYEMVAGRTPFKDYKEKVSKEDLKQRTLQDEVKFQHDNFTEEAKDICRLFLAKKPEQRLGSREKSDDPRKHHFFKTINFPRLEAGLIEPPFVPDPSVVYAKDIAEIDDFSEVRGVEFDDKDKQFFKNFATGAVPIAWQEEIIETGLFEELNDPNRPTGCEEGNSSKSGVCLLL
Conditions: at 0.1 µM.

Assay [10] addresses T1, Rhodopsin kinase GRK7 (Homo sapiens). Conditions: at 1 µM.
Assay [11] has as its target Serine/threonine-protein kinase MRCK alpha (Homo sapiens) (UniProt Q5VT25). Conditions: at 0.1 µM.
For assay [12] the target is unchanged. Conditions: at 1 µM.
Assay [13] concerns the target Serine/threonine-protein kinase MRCK beta (Homo sapiens) (UniProt Q9Y5S2). The settings on record: at 0.1 µM.
Assay [14] shares this target. The settings on record: at 1 µM.
Assay [15] concerns the target Ribosomal protein S6 kinase alpha-5 (Homo sapiens) (UniProt O75582). The settings on record: at 0.1 µM.
For assay [16] the target is unchanged. Conditions: at 1 µM.
The target in assay [17] is Ribosomal protein S6 kinase alpha-4 (Homo sapiens) (UniProt O75676). The settings on record: at 0.1 µM.
For assay [18] the target is unchanged. Conditions: at 1 µM.
Assay [19] concerns the target Ribosomal protein S6 kinase beta-1 (Homo sapiens) (UniProt P23443). Conditions: at 0.1 µM.
Assay [20] has the same target. The settings on record: at 1 µM.

In general, inhibition refers to the relative decrease from the control value, in per cent.

Chain of RAC-alpha serine/threonine-protein kinase (Homo sapiens) (P31749 whole entry): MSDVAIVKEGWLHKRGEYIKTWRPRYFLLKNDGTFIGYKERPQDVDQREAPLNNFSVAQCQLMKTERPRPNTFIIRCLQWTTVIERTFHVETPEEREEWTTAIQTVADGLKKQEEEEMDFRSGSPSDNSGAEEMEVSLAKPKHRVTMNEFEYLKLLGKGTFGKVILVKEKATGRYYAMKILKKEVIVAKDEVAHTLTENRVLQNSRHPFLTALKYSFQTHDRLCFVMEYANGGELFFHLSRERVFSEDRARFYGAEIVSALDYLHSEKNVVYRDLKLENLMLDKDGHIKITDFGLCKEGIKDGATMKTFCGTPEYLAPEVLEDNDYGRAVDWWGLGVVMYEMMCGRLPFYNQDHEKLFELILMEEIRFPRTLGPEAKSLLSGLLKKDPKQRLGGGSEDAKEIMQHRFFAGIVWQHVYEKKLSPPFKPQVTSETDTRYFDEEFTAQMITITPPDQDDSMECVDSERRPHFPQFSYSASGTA
Chain of Ribosomal protein S6 kinase alpha-4 (Homo sapiens) (O75676 whole entry, looked up): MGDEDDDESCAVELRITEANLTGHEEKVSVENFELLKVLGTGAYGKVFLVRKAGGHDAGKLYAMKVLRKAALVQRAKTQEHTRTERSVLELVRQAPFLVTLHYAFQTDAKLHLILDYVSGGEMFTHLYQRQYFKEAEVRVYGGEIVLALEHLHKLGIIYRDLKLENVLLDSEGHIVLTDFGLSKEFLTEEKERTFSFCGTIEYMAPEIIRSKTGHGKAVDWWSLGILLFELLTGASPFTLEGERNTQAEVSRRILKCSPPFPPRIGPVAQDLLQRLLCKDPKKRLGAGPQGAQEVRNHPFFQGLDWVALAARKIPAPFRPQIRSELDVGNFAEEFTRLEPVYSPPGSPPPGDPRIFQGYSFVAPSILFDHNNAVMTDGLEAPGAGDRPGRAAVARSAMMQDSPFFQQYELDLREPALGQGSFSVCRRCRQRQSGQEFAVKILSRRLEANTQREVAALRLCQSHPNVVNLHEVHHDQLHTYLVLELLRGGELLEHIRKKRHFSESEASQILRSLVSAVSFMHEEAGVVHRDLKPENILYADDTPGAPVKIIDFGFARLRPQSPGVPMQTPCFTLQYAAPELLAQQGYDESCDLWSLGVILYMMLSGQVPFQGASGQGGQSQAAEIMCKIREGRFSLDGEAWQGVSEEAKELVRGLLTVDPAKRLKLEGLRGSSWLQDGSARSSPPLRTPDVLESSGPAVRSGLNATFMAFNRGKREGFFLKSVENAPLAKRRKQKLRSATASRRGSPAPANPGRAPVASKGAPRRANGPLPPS
Chain of RAC-beta serine/threonine-protein kinase (Homo sapiens) (P31751 whole entry): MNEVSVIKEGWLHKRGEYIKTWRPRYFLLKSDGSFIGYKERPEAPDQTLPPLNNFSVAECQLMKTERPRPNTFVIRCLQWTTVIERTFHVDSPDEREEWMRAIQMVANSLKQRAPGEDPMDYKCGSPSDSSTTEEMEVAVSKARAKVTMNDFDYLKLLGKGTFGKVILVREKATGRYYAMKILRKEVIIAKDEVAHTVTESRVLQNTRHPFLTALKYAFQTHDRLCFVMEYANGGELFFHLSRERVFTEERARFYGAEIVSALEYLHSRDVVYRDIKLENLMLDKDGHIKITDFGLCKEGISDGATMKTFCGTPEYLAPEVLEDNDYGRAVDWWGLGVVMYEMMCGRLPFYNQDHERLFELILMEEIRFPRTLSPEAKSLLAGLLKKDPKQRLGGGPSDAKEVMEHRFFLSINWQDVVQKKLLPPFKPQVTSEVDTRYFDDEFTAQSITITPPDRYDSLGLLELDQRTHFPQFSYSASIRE
Chain of Ribosomal protein S6 kinase beta-1 (Homo sapiens) (P23443 whole entry, looked up): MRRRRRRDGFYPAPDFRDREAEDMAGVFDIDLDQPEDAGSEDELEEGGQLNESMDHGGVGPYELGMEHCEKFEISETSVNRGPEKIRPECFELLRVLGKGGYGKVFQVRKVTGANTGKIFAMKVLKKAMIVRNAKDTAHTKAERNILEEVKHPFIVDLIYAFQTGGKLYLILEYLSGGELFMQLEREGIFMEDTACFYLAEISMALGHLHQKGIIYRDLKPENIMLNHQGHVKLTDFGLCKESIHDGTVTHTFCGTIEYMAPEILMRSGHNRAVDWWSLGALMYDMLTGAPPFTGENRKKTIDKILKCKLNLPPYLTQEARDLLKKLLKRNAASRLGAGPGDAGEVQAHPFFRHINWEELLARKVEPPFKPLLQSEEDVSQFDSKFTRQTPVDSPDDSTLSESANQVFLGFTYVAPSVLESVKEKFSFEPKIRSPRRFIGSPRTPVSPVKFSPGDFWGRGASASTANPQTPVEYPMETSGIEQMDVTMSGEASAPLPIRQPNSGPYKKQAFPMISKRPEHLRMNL
Chain of G protein-coupled receptor kinase 6 (Homo sapiens) (P43250 whole entry, looked up): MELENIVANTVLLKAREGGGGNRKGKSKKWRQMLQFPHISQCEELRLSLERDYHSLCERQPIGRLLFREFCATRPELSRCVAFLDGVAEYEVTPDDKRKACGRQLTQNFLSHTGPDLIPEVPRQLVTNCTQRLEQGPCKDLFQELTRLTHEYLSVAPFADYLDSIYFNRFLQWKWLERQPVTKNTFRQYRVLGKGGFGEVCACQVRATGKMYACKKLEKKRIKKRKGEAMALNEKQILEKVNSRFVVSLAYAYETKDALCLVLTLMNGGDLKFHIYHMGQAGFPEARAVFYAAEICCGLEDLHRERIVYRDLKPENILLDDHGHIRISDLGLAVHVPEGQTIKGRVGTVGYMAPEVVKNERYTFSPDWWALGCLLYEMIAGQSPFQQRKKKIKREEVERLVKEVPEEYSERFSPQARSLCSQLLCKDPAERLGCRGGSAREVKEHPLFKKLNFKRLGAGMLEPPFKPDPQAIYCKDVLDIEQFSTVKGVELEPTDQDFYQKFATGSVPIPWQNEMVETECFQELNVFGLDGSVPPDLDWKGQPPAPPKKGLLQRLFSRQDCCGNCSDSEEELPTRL
Chain of Serine/threonine-protein kinase MRCK beta (Homo sapiens) (Q9Y5S2 whole entry): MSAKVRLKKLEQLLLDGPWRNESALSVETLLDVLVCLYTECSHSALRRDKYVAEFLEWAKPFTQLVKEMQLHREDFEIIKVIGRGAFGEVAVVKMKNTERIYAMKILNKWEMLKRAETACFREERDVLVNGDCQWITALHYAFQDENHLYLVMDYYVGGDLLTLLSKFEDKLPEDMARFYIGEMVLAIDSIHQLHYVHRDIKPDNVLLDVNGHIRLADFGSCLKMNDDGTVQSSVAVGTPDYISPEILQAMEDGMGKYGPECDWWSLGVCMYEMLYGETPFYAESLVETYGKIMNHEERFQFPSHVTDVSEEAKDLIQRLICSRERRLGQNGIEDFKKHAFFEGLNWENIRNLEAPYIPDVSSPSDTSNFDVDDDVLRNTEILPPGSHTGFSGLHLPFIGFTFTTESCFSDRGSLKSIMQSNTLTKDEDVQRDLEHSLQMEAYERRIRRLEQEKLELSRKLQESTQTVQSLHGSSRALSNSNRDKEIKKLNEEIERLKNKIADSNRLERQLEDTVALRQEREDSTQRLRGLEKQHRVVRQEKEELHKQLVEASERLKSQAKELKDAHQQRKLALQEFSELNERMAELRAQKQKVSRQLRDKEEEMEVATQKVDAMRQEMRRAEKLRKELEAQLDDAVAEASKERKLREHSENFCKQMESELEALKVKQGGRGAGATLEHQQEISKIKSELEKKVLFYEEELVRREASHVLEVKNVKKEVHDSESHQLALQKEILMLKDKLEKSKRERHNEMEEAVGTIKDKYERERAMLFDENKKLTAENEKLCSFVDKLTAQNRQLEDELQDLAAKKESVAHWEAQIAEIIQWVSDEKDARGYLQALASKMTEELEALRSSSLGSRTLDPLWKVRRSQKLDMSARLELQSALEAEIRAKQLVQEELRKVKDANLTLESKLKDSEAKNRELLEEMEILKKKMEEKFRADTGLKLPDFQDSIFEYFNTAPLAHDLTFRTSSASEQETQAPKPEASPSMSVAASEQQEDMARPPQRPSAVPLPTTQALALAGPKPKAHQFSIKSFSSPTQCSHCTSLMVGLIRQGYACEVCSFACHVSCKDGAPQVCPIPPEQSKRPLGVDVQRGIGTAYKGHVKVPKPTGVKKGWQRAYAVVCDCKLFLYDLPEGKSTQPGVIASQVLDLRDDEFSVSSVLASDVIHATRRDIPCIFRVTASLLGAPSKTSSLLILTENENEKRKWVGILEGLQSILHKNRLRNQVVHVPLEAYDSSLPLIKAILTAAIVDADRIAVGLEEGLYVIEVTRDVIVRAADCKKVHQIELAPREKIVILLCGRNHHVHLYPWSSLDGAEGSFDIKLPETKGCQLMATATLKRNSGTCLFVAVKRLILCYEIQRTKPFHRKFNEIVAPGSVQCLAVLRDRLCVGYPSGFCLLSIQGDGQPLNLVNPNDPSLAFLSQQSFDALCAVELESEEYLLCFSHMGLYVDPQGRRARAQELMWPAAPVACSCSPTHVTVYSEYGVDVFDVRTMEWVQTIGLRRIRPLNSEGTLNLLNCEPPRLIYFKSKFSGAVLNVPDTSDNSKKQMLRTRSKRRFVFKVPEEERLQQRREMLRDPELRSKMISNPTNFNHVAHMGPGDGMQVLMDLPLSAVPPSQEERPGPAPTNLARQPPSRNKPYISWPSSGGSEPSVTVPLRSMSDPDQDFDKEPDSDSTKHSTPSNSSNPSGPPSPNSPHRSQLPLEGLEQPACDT
Chain of RAC-gamma serine/threonine-protein kinase (Homo sapiens) (Q9Y243 whole entry): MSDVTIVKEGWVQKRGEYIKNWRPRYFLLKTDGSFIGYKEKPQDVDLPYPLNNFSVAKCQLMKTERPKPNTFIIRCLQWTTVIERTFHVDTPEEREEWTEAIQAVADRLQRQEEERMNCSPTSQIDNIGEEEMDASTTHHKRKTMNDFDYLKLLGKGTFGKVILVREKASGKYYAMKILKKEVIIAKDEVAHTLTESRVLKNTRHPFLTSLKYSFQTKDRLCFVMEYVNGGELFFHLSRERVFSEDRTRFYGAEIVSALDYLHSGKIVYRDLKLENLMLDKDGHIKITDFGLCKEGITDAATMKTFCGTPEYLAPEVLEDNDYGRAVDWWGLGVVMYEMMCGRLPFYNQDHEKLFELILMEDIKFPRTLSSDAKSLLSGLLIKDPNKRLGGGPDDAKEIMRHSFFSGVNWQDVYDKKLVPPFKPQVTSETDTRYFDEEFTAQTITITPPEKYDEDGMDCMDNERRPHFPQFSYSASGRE

As for `CS(=O)(=O)CCNCc1cc(-c2cc3c(Nc4ccc(OCc5cccc(F)c5)c(Cl)c4)ncnc3s2)cs1`, the inhibition amounted to 0.79% in assay [1]; 0.35% in [2]; 0.7% in [3]; 1.93% in assay [4]; 1.15% in [5]; 3.27% in assay [6]. Besides, the inhibition stood at 6.28% in assay [7]; 6.32% in assay [8]; 8.59% in assay [9]; 4.24% in assay [10]; 2.36% in [11]; 5.45% in [12]. Further, the inhibition in assay [13] was -0.63%; in assay [14] it was 2.8%; in assay [15] it was 2.17%; in assay [16] it was 1.79%; in [17] it was 3.41%; in assay [18], 4.94%. The inhibition in assay [19] was 2.17%; in [20], 4.75%.
Take `CN(C)c1ccc2c(c1)/C(=C/Nc1ccc(S(N)(=O)=O)cc1)C(=O)N2`: the inhibition was 0.14% in [1]; -0.46% in assay [2]; 0.75% in assay [3]; 1.06% in [4]; 2.06% in [5]; 1.85% in assay [6]. For the same molecule, the inhibition in assay [7] turned out to be 3.15%; in assay [8], 5.15%; in assay [9], 0.97%; in assay [10], 8.73%; in assay [11], 0.22%; in [12], 4.01%. For the same molecule, the inhibition in assay [13] is 1.12%; in [14] it was 2.85%; in assay [15] it was 3.06%; in assay [16], 4.05%; in assay [17] it was 1.96%; in assay [18] it was 3.55%. In addition, the inhibition worked out at 0.19% in assay [19] and 3.09% in assay [20].
With `C[C@@H](Oc1cc(-n2cnc3ccc(OC4CCN(C)CC4)cc32)sc1C(N)=O)c1ccccc1Cl`, the inhibition in assay [1] was -2.97%; in assay [2], -3.84%; in assay [3], -4.17%; in assay [4], -2.31%; in [5], -2.91%; in [6], -1.57%. Moreover, the inhibition stood at 4.79% in [7]; 6.21% in assay [8]; 10.7% in [9]; 3.62% in assay [10]; 0.03% in assay [11]; 5.65% in assay [12]. Besides, the inhibition in assay [13] is 0.19%; in assay [14], 2.98%; in [15], 2.31%; in assay [16], 1.66%; in [17], 2.84%; in assay [18] it was 5.67%. In addition, the inhibition in assay [19] was found to be 1.64%; in assay [20], 5.01%.
As to `CCS(=O)(=O)c1ccc(OC)c(Nc2ncc(-c3cccc(-c4ccccc4F)c3)o2)c1`, the inhibition was -0.24% in [1]; -0.11% in assay [2]; 0.25% in assay [3]; 0.43% in [4]; 1.02% in [5]; -0.29% in assay [6]. Besides, the inhibition in assay [7] is 1.94%; in assay [8], -0.56%; in assay [9], 0.7%; in assay [10], -0.85%; in [11], -0.09%; in assay [12], -0.52%. Also, the inhibition in assay [13] amounted to 0.66%; in assay [14], 1.36%; in assay [15] it was 0.09%; in assay [16] it was 1.42%; in assay [17], 0.74%; in assay [18], 1.94%. The inhibition in assay [19] was found to be 0.15%; in [20], 1.18%.
On to `Fc1ccc(-c2ncn(C3CCNCC3)c2-c2ccnc(Oc3ccc(F)c(F)c3)n2)cc1`, for which the inhibition in assay [1] was -3%; in assay [2] it was -3.59%; in assay [3], -3.3%; in assay [4], -2.56%; in [5], -2.6%; in assay [6], -1.9%. Further, the inhibition was -0.72% in [7]; 2.05% in [8]; 9.11% in assay [9]; 1.73% in assay [10]; -3.08% in assay [11]; -2.58% in assay [12]. Also, the inhibition in [13] is -0.68%; in assay [14], -0.35%; in [15], 0.54%; in assay [16], -0.7%; in assay [17] it was 3.37%; in assay [18] it was 4.69%. For the same molecule, the values for the inhibition in assay [19] and in assay [20] were 0.73% and 0.63%, respectively.
In the case of `Cc1nnc(-c2ccc(C)c(-c3ccc(C(=O)NCc4ccc(Cl)cc4)cc3)c2)o1`, the inhibition in [1] was -1.66%; in assay [2] it was -2.4%; in assay [3] it was 0.03%; in assay [4] it was -2.39%; in [5] it was 0.07%; in [6], -0.93%. Besides, the inhibition stood at 5.17% in [7]; 5.38% in assay [8]; 4.29% in assay [9]; 9.45% in assay [10]; 0.16% in assay [11]; 1.24% in assay [12]. Also, the inhibition in assay [13] was 0.69%; in [14] it was -0.22%; in [15], 1.45%; in assay [16] it was 1.55%; in [17] it was 3.07%; in [18], 3.61%. The inhibition in [19] turned out to be 1.21%; in assay [20] it was 2.04%.
Regarding `C/C(Nc1ccc(S(N)(=O)=O)cc1)=C1/C(=O)Nc2ccccc21`, the inhibition in assay [1] is -0.64%; in assay [2], -1.45%; in assay [3] it was -3.63%; in [4], -0.17%; in assay [5], -2.53%; in [6], -0.18%. In addition, the inhibition in [7] was -0.76%; in assay [8], 9.44%; in assay [9] it was -7.29%; in [10], 2.76%; in [11], -0.23%; in assay [12], 0.16%. Also, the inhibition in assay [13] worked out at 0.47%; in assay [14], 3.4%; in [15], 0%; in assay [16] it was 8.47%; in assay [17], 1.38%; in assay [18] it was 17.7%. Further, the figures for the inhibition in [19] and in assay [20] were -1.96% and 2.17%, respectively.

Source of the values: ChEMBL document CHEMBL1961873, “Compounds: GSK PKIS; Assays: Nanosyn kinase panel” (2012).
